Data reported in the supplement of paper PMC12645437, “Orthogonal IMiD-Degron Pairs Induce Selective Protein Degradation in Cells” (ACS Chemical Biology, 2025).
In all, about 8,300 sequences were measured (“log2 fold change of degron read counts, EGFP-low vs EGFP+ sorted cells (limma voom), compound-induced degradation”: median about -1.1, highest 2% from about 3.2 on). For the sample, the highest values were picked, then their nearest neighbours and some sequences at random.

Target: T1, CRBN, Q96SW2
T1 chain: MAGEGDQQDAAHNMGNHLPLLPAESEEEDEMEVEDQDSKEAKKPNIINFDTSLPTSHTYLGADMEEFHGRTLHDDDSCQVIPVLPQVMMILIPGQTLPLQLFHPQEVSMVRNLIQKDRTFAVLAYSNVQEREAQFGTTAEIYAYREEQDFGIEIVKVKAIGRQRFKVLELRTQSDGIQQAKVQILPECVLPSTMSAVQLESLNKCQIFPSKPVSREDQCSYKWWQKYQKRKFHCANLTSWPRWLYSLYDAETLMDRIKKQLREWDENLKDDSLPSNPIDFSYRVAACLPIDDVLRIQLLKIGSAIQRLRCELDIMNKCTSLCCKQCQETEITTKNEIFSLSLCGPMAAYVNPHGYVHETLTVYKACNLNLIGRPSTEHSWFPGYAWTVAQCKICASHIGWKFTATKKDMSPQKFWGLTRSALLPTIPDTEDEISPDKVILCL
Test: log2 fold change of degron read counts, EGFP-low vs EGFP+ sorted cells (limma voom), compound-induced degradation; higher = more compound-induced degradation of the degron-EGFP fusion; degrons are variants of IKZF1/3 zinc finger 2; compound dose not given here
Conditions: Jurkat, 18 h

[1] = compound: compound 19 (5-tert-butyl-thalidomide)
[2] = compound: compound 22 (5-morpholino-thalidomide)
[3] = compound: compound 33 (diphenyl IMiD analogue)
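Also: pooled lentiviral library of zinc finger degron-EGFP fusions in mCherry-positive Jurkat cells, FACS-sorted after compound exposure, with degron abundance counted by next-generation sequencing.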

Row | Sequence | log2 fold change of degron read counts [1] | log2 fold change of degron read counts [2] | log2 fold change of degron read counts [3] | log2 fold change of degron read counts (compound: thalidomide)
1 | FICPQCGADFTQKGNLLRHIKL [46F_47I_49P_50Q_52G_53A_54D_55F_67L_, Q9UKT9] | -3.68 | -2.36 | -1.84 | -2.04
2 | FFCPICGHLFTQKGNLLRHIKL [46F_47F_49P_50I_52G_53H_54L_55F_67L_, Q9UKT9] | -0.994 | -0.746 | -0.828 | -1.02
3 | LLCEICGFFCTQKGNLLRHIKL [46L_47L_49E_50I_52G_53F_54F_55C_67L_, Q9UKT9] | -0.357 | -0.957 | -0.00991 | 0.351
4 | FMCDICGAMFTQKGNLLRHIKL [46F_47M_49D_50I_52G_53A_54M_55F_67L_, Q9UKT9] | -1.51 | -1.89 | 0.647 | -1.45
5 | FGCPICGRQFTQKGNLLRHIKL [46F_47G_49P_50I_52G_53R_54Q_55F_67L_, Q9UKT9] | 2.87 | 0.813 | 0.341 | -0.4
6 | LECPICGFVCTQKGNLLRHIKL [46L_47E_49P_50I_52G_53F_54V_55C_67L_, Q9UKT9] | -0.508 | -0.452 | 1.81 | 2.84
7 | FRCPVCGAYFTQKGNLLRHIKL [46F_47R_49P_50V_52G_53A_54Y_55F_67L_, Q9UKT9] | -0.775 | 0.429 | 1.02 | 1.64
8 | LHCEICGFQCTQKGNLLRHIKL [46L_47H_49E_50I_52G_53F_54Q_55C_67L_, Q9UKT9] | 2.39 | 2.27 | 1.7 | 1.64
9 | LCCNQCGFNCTQKGNLLRHIKL [46L_47C_49N_50Q_52G_53F_54N_55C_67L_, Q9UKT9] | -2 | -2.61 | -2.13 | -1.77
10 | FTCDVCGARFTQKGNLLRHIKL [46F_47T_49D_50V_52G_53A_54R_55F_67L_, Q9UKT9] | 0.31 | 1.8 | 0.304 | 1.36
11 | FFCEICGHRFTQKGNLLRHIKL [46F_47F_49E_50I_52G_53H_54R_55F_67L_, Q9UKT9] | -1.06 | -1.44 | -1.47 | -1.72
12 | FDCPICGAVFTQKGNLLRHIKL [46F_47D_49P_50I_52G_53A_54V_55F_67L_, Q9UKT9] | 0.604 | 0.176 | 1.99 | 1.81
13 | FICEVCGAPFTQKGNLLRHIKL [46F_47I_49E_50V_52G_53A_54P_55F_67L_, Q9UKT9] | 2.03 | 3.48 | 2.78 | 3.17
14 | FSCEVCGAPFTQKGNLLRHIKL [46F_47S_49E_50V_52G_53A_54P_55F_67L_, Q9UKT9] | 2.89 | 2.01 | 0.358 | 1.1
15 | FTCNVCGAPFTQKGNLLRHIKL [46F_47T_49N_50V_52G_53A_54P_55F_67L_, Q9UKT9] | 0.145 | 1.49 | 0.972 | 1.51
16 | FNCEVCGAPFTQKGNLLRHIKL [46F_47N_49E_50V_52G_53A_54P_55F_67L_, Q9UKT9] | 2.7 | 1.8 | 0.0261 | 0.847
17 | FACEVCGAPFTQKGNLLRHIKL [46F_47A_49E_50V_52G_53A_54P_55F_67L_, Q9UKT9] | 3.19 | 1.62 | -0.375 | 0.871
18 | FCCNVCGAPFTQKGNLLRHIKL [46F_47C_49N_50V_52G_53A_54P_55F_67L_, Q9UKT9] | 1.3 | 0.686 | -0.00676 | 0.263

Row | Sequence | log2 fold change of degron read counts [1] | log2 fold change of degron read counts [2] | log2 fold change of degron read counts [3] | log2 fold change of degron read counts (compound: thalidomide)
19 | FHCEVCGAPFTQKGNLLRHIKL [46F_47H_49E_50V_52G_53A_54P_55F_67L_, Q9UKT9] | 3.54 | 3.17 | 2.03 | 1.38
20 | FTCEVCGAPFTQKGNLLRHIKL [46F_47T_49E_50V_52G_53A_54P_55F_67L_, Q9UKT9] | 2.16 | 3.25 | 1.81 | 2.71
21 | FFCEVCGAPFTQKGNLLRHIKL [46F_47F_49E_50V_52G_53A_54P_55F_67L_, Q9UKT9] | 4 | 3.18 | 1.98 | 1.73
22 | FDCEVCGAPFTQKGNLLRHIKL [46F_47D_49E_50V_52G_53A_54P_55F_67L_, Q9UKT9] | 0.668 | -1.2 | -1.15 | -0.746
23 | FFCEVCGADFTQKGNLLRHIKL [46F_47F_49E_50V_52G_53A_54D_55F_67L_, Q9UKT9] | -0.0497 | 0.23 | -0.854 | -0.804
24 | FMCDVCGACFTQKGNLLRHIKL [46F_47M_49D_50V_52G_53A_54C_55F_67L_, Q9UKT9] | -1.81 | -1.41 | 0.979 | -1.1
25 | FICNQCGAEFTQKGNLLRHIKL [46F_47I_49N_50Q_52G_53A_54E_55F_67L_, Q9UKT9] | -3.37 | -3.09 | -2.19 | -1.75
26 | FHCEICGAWFTQKGNLLRHIKL [46F_47H_49E_50I_52G_53A_54W_55F_67L_, Q9UKT9] | -0.982 | -1.57 | -0.784 | -2.02
27 | FYCEVCGAPFTQKGNLLRHIKL [46F_47Y_49E_50V_52G_53A_54P_55F_67L_, Q9UKT9] | 3.69 | 3.45 | 2.63 | 1.63
28 | FRCEVCGAPFTQKGNLLRHIKL [46F_47R_49E_50V_52G_53A_54P_55F_67L_, Q9UKT9] | 3.45 | 3.6 | 3.39 | 3.62
29 | FGCEVCGAPFTQKGNLLRHIKL [46F_47G_49E_50V_52G_53A_54P_55F_67L_, Q9UKT9] | 0.82 | -0.556 | -1.51 | -1.08
30 | FQCEVCGAPFTQKGNLLRHIKL [46F_47Q_49E_50V_52G_53A_54P_55F_67L_, Q9UKT9] | 3.05 | 3.49 | 1.41 | 3.53
31 | FCCEVCGAPFTQKGNLLRHIKL [46F_47C_49E_50V_52G_53A_54P_55F_67L_, Q9UKT9] | 3.23 | 2.09 | 0.726 | 1.26
32 | FWCEVCGAPFTQKGNLLRHIKL [46F_47W_49E_50V_52G_53A_54P_55F_67L_, Q9UKT9] | 3.08 | 2.92 | 1.89 | 1.01
33 | FRCEVCGADFTQKGNLLRHIKL [46F_47R_49E_50V_52G_53A_54D_55F_67L_, Q9UKT9] | -1.68 | -1.6 | 1.33 | 0.331
34 | FLCEVCGAPFTQKGNLLRHIKL [46F_47L_49E_50V_52G_53A_54P_55F_67L_, Q9UKT9] | 2.39 | 2.45 | 2.33 | 2.97
35 | FVCEVCGAPFTQKGNLLRHIKL [46F_47V_49E_50V_52G_53A_54P_55F_67L_, Q9UKT9] | 2.23 | 3.61 | 2.24 | 3.07
